From PubChem BioAssay AID1347426 (Functional Genomics Laboratory (NCATS/FGL), 2020) come the findings set out here.

Among all 31,000 sequences or so, about 1,400 (4.5%) were called active. The full list was thinned out, with actives kept by preference. Values without a mark were called inactive.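 The calls were made as follows: active = median seed-adjusted z-score above 1 or below -1; inactive = the rest.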

The test is described as follows: Novel Modifiers of Survival Motor Neuron (SMN) Protein: Gene Identification via Genome-wide siRNA Screen. The note with it: HEK293T SMN2-luciferase reporter, siRNA knockdown, 72 h; actives lie on both sides. An outline of the steps: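 Each of three siRNAs per gene is reverse-transfected (1 pmol) into reporter HEK293T cells whose luciferase output tracks SMN protein level. After 72 h culture, ONE-Glo luminescence is control-normalized, log10-transformed and MAD-standardized; Common Seed Analysis deprioritizes seed-driven hits.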
On to CGGUUGAAGUGUAGGGAGATT against TCEA1, for which the median seed-adjusted z-score is 0.
As to ACUUCAAGCUCCUAAGCCATT against HBA1, the median seed-adjusted z-score is -1.03 (active).
CAUCCAGCCCUUAUACAAATT against RBM24: the median seed-adjusted z-score was 0.0471.
The figure for GGACCUCCCUUCAACAUCATT against DYSF is -0.23; for GGACUUGGUUUUUCGUACATT against MED14 it is -3.22 (active); for CAAGUAUGAUCAGCAAUGATT against ENG it is -0.254.
AGACGACGGCGAUGAGGAATT against RALY: the median seed-adjusted z-score was 0.
The figure for CGAGUUAGCAAGUUCAGCATT against CTRL is 0.0758; for UGAGGAUAGUGGGUCUGUATT against MEIS3 it is 0.207; for GAAGAGCCGUAUGAUCGAATT against ZNF432 it is -0.124.
In the case of GAAAGAUGGUGUUGACUUUTT against ALDOB it was -1.34 (active); in that of GGACAUUUCAUGAGUCAUUTT against 8-Mar, -0.106.
Turning to CCGGGAAAGUAGAAUUACATT against IGF2BP1, the median seed-adjusted z-score is -0.993.
In the case of AGAUGAGGAGUGUCGUCAATT against KLK13 it was 0.452; in that of CGGAGUUUGUUGAUAUCGATT against LGI2, 0; in that of GGAGUGCGAUGGACAAUUUTT against LCT, 0.411.
The figure for GAAUGGGUCUUGUAAAUCATT against PPAT is -1.51 (active); for GGAUGGAAGAUAGCUUGAATT against CPEB4 it is -0.53.
The figure for GGCUGACAGUAGCUAAGCUTT against RAPGEF4 is -0.197; for CUCAUUGAGUUGGACAAAUTT against RHOU it is -1.44 (active); for GCAGUAUGCAGAUUGUUCATT against FGL1 it is -0.259.
Turning to GAGGCAGUCUUAGAGGAAATT against SPATA21, the median seed-adjusted z-score is -1.03 (active).
As to GGACUACAGCGGACAAGGATT against WDR1, the median seed-adjusted z-score was -0.457.
For the sequence GGUAGAAUCUAGGUAUGCATT against RAD51, the median seed-adjusted z-score was 0.594.
In the case of GGCUUAACCUGGUGAUAAATT against GLUD1, the median seed-adjusted z-score is 0.156.
In the case of AGGUUUAUGUGACCAAGCATT against KCTD8 it was 0.0212.
The figure for GGUGGAGGACCAAACAGAATT against MGAT4B is 0.0142; for GGAGUAGAUUUUAGCAUAATT against TNKS2 it is 0.0545.
The figure for CAAAUCCUAUAGUAUAACATT against RPS6KC1 is 0.344.
For GCACGUCGAGCAAUCCAAATT against MYOD1, the median seed-adjusted z-score is 0.309.
In the case of GGACAUCGAAAAGUUAGUATT against MX2 it was -0.0346; in that of GCAUCGAGCAGGAACAGAATT against ATP2B2, 1.37 (active); in that of CAGAUGAAGUGAUCGGUGATT against CIITA, -0.109.
In the case of CAUCCAAGAUUAUAGUGGATT against PNLIP it was 0.385; in that of AGAUCUGCAUGAAACAACATT against VPS16, 0.306.
In the case of GUAUUUCGAGUAAGUCUAATT against TTPA it was -0.208; in that of GGAAAAACCAACCAAGUUATT against RUFY1, 0.119; in that of GGUCCAAAGGGAUCAGGAATT against EMR2, 0.0569.
On to GAAUAUGGGUUGGCCUAUATT against ZNF655, for which the median seed-adjusted z-score is -0.156.
In the case of UCAAGGCCCUGUGCGCUAATT against PPP4C, the median seed-adjusted z-score is 1.15 (active).
With UCCUAUCAGAAGUUGCAUATT against RKHD4, the median seed-adjusted z-score was 0.0683.
Turning to ACAACAUCAUGAUCCGAGATT against PIK3CD, the median seed-adjusted z-score was 0.00831.
For the sequence GGUCCAAGCUGAUUACCCUTT against UNC13A, the median seed-adjusted z-score is -2.1 (active).
For CCAUGCUGUCUAUAGCCUATT against TRPC5, the median seed-adjusted z-score is -1.14 (active).
Turning to GCAGCAUAUUAUAGACAAATT against ZBTB37, the median seed-adjusted z-score was -0.219.
As to CGCGGAAACUUGUCCCUAUTT against SP2, the median seed-adjusted z-score was -0.617.
The figure for CCUCCCAUCUUAUUAUCCATT against ZNF572 is 0.237; for GCGUUGACCAAGACUCAUATT against TP53BP2 it is 0.157; for GAGUUCCUCUGGUCACUAUTT against TTC18 it is -1.15 (active).
Take ACCUGAGUGUGAACCUCUATT against GDPD5: the median seed-adjusted z-score was -0.0618.
In the case of GCACUGUGCUCGGAAGUUATT against GLS2 it was -0.793; in that of UCACUGAAAUGAAACUGGUTT against ACBD4, -0.363.
In the case of GCUUUUCCCGGUCAGAUCATT against KLF12 it was -0.0892; in that of CAACCCAGCCCAUCCCAAATT against PDK2, -0.481.
The figure for GAGGCAAUAUGAAACGAGUTT against CKMT2 is -0.862; for AAGUUCCUAUCGGUCGUAUTT against HBZ it is -0.0054.
Consider GGAUAUCAAUCGAGUACAATT against PIK3R3, for which the median seed-adjusted z-score is -1.88 (active).
In the case of CCUCAACUCUUAUAUUACATT against ZNF595 it was 0.102; in that of GAGUGAGACUGGGACAAGATT against TAPBP, -0.786; in that of GGAGCUGAAUGAGCUGACATT against OSBPL7, 0.
In the case of CAAGGAGCAGGGAUAUGAATT against ADAP2 it was -1.1 (active).
Turning to GGCUAUCUGCUGAAGCGCATT against RASAL1, the median seed-adjusted z-score was -0.089.
On to GCAAGCAGGUUAUCAACGATT against FLII, for which the median seed-adjusted z-score was -0.353.
In the case of GCAGAAUACUUCUAUGAAUTT against WIF1 it was -0.521; in that of GGCAUUCGCUUGAACAGCATT against DRG1, 0.336.
In the case of GCCUGUGACUCAUACUGGATT against ELF5 it was -0.45; in that of GCACGGAAAUUCUACAAGATT against ABCA4, -1.09 (active); in that of GGAGAGUGCUACAAGGUGATT against COL6A2, 0.0119.
CCACGGCUGCAACAUCUUUTT against PDE2A: the median seed-adjusted z-score is -0.2.
In the case of CACAAUGAGUUAACUGAUATT against LILRB4 it was -0.104; in that of GAGAGAAAAGGGUCACAAATT against GPR61, 0; in that of GAUUGUCUCUUUAGUGGAATT against TGDS, -0.196.
The figure for CCUUAUCCGAGAAUACAUUTT against TUBAL3 is 1.05 (active).
In the case of GAGGAAUUGUUGAUAAAGATT against MAGI2 it was -0.23.
Regarding GGAGUACCAUAGAUACAGATT against PPIG, the median seed-adjusted z-score is -0.0192.
The figure for AGACCAAGAGCGCAUCAAATT against JUNB is -0.224; for GCAAGUCCACGUUCCUCAATT against GNA12 it is 0.598; for CAUGGUCCAUUAUUCGUGATT against ATP6V1A it is -0.0106.
The figure for CGGAUGUUCUUUACACUAUTT against HNRNPL is 1.04 (active); for AAGACAUGAUGUUCCACAATT against ADCY6 it is -0.0652.
In the case of GAACCAUGGAUGGUGAUAATT against ZNF287 it was 0.0213; in that of CGACUGGAUGUAUAAGCAUTT against TGIF2LX, -0.568.
Take CCCUGGAUGUCCUAUCUGATT against SLC2A1: the median seed-adjusted z-score is -0.349.
As for GCCUAGAGGUUUGCCCUGATT against ATHL1, the median seed-adjusted z-score is 0.
In the case of CAAACCGAAUAGAAACUUUTT against PSMC1 it was -2.23 (active); in that of CACUGAGAAUGCAUCCAAATT against CYP4B1, -0.663; in that of CGACAGUCUUGCUGAAAAATT against NOTO, -0.193.
With CCACGAGAUUUCACAAACATT against PRKD3, the median seed-adjusted z-score was -0.906.
The figure for GGACAGGAAGAUACAAGAATT against GPR113 is -0.434; for GAGCUAGCGAAUAACCUUATT against DDX42 it is -2.13 (active); for CGAUAUCUGACGCAGCUAATT against RPS6KA2 it is 0.139.
The figure for GAGAUUCAUCGGUUCAAUATT against WRNIP1 is 0.00972; for GCCGUGCUGAAGGCUCUAATT against KCNE3 it is -1.33 (active); for CCACAAUAUCUCUAACAGATT against GUCY1A2 it is -0.186.
In the case of CGAUAGUGAGUAUAUCAGUTT against ZMYND8 it was -0.065.
Consider GCCCAUUGACUAUUACUUUTT against AR, for which the median seed-adjusted z-score is -0.559.
For GAAAGACUCUUACCAUUUUTT against SSBP4, the median seed-adjusted z-score was 0.254.
The figure for UACUGUCUCUAGUCUUUUUTT against SEC11B is 1.04 (active); for GCAAGUACCUGAGAACGGATT against APOB it is -0.0862.
In the case of AUAAAUACCUCGGACAUUATT against EIF1AX it was 0.878.
The figure for GACCGACAUUUGUGAAGAATT against ZNF547 is 0.099; for GAAUUCAGAUGCGAGUAAATT against RFX6 it is 0.119; for GCACCAGCCUUAACCCUCATT against RAB1B it is 1.55 (active).
Regarding AGUACUUCCUGACGAUGGATT against CST6, the median seed-adjusted z-score was -0.237.
The figure for GCUCCUUGCUACCAUAGUATT against CCBP2 is -0.0896; for CAGCUAUAAUCGUUUAUGATT against RAB22A it is 0.321; for ACAGUCUUGUGAUCAGAAATT against UHRF1 it is 0.231.
For the sequence GAAAUACCCUAUUACCAAATT against MED26, the median seed-adjusted z-score is -1.86 (active).
In the case of GCAAGACCAUCAACAAGAUTT against CHRNE it was 0.349.
